Calls of active or inactive are those of the source.
What was measured:
[1] = molecular target: Albumin (Bos taurus) (UniProt P02769); test: compounds binding labelled BSA control protein – biochemical, small-molecule microarray, Alexa647 label, 635/667 nm fluorescence, artefact control for SMM control protein annotation, profiling panel (AID 1118); conditions: BSA-A647 binding, fluorescence 635 nm, higher = more signal;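 further: score merges 667 nm emission intensity and signal-to-noise per printed compound spot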
[2] = probe aXIP binding to arrayed compounds – biochemical, NeuroSMM set, 635/667 nm fluorescence, primary screen (AID 1119); conditions: small-molecule microarray, higher = more signal, called active from +8 up or from −8 down;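 further: probe is the protein aXip251-270 applied at 1 µg/mL to compound-printed slides; binding of probe to printed compounds measured as 667 nm fluorescence plus signal to noise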
[3] = probe aNOTCH3 binding on compound microarray – biochemical, small-molecule microarray, 635/667 nm fluorescence, primary screen (AID 1120); conditions: higher = more signal;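 further: probe is a biotin-tagged antibody raised against NOTCH3 rather than NOTCH3 protein; score merges spot fluorescence near 667 nm with spot signal to noise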
[4] = probe aNOTCH2 binding on compound microarray – biochemical, small-molecule microarray, 635/667 nm fluorescence, primary screen (AID 1121); conditions: higher = more signal;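 further: score merges feature fluorescence read at 667 nm with its signal to noise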
[5] = molecular target: Carbonic anhydrase 2 (Homo sapiens) (UniProt P00918); test: compounds binding carbonic anhydrase 2 – biochemical, small-molecule microarray, Alexa647-labelled CAII, profiling panel (AID 1122); conditions: CAII-A647 binding fluorescence, higher = more signal
[6] = COS7 lysate on small-molecule microarray, probe aHis, 635 nm (AID 1123); conditions: COS7 cell lysate, fluorescence, higher = more signal;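 further: z-score combines 667nm fluorescence intensity with signal-to-noise per printed compound spot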
[7] = probe aLAP1 signal on lysate-treated microarray – cell lysate, small-molecule microarray, COS7 lysate, primary screen (AID 1124); conditions: probe aLAP1, fluorescence, higher = more signal;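 further: lysate comes from COS7 cells expressing LAP1 and is applied at 0.3 µg/mL; score merges spot fluorescence near 667 nm with signal-to-noise over triplicate slides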
[8] = tested on: Sam68 (KHDRBS1); test: compounds binding KHDRBS1 protein – biochemical, small-molecule microarray, 635 nm fluorescence, primary screen (AID 1125); conditions: higher = more signal;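 further: score merges 667 nm channel intensity with signal to noise over triplicate slides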
[9] = tested on: Chordin-like protein 2 (CHRDL2); test: compounds binding chordin-like 2 – biochemical, small-molecule microarray, 635 nm fluorescence, primary screen (AID 1126); conditions: fluorescence 635 nm, higher = more signal;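 further: printed compound slides probed with Chrdl2 protein at 4 µg/mL for 1 h at 4 C; score merges 667 nm emission intensity with signal to noise over three replicate slides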
[10] = molecular target: Concanavalin-A (Canavalia ensiformis) (UniProt P02866); test: compounds binding concanavalin A lectin – biochemical, small-molecule microarray, Alexa647 label, 635 nm, artefact control for SMM control protein annotation, primary screen (AID 1127); conditions: ConA-A647 binding fluorescence, higher = more signal;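 further: z combines 667 nm emission intensity with signal-to-noise across three replicate slides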
Chain of Concanavalin-A (Canavalia ensiformis) (P02866 whole entry, looked up): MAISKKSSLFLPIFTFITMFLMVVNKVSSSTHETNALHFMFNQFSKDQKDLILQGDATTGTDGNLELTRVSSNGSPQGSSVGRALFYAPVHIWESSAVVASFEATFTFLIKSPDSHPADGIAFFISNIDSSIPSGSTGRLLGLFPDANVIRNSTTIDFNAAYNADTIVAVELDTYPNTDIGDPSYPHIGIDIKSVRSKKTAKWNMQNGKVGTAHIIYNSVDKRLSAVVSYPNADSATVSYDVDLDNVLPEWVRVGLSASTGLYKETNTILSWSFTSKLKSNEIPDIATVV

Chain of Albumin (Bos taurus) (P02769 whole entry, looked up): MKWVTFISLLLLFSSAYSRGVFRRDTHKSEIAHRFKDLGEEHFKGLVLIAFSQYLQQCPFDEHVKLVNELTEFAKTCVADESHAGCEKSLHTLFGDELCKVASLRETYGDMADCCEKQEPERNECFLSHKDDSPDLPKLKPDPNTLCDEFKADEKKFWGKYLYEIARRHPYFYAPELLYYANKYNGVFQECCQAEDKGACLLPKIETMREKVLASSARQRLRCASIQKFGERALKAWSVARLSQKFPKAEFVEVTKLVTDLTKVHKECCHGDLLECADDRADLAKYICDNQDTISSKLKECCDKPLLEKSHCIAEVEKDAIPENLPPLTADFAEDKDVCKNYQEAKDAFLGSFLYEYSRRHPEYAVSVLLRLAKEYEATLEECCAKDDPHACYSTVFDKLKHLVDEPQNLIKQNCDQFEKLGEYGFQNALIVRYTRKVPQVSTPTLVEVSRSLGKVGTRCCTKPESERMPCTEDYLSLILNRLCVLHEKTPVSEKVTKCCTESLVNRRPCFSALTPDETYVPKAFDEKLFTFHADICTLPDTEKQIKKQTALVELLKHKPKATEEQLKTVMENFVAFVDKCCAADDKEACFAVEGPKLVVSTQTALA

| SMILES | composite z-score [1] | composite Z-score [2] | composite z-score [3] | composite z-score [4] | composite z-score [5] | composite z-score [6] | composite z-score [7] | composite z-score [8] | composite z-score [9] | composite z-score [10] |
| --- | --- | --- | --- | --- | --- | --- | --- | --- | --- | --- |
| C=CCOC(=O)[C@@H]1[C@H]2C(=O)O[C@H](c3ccccc3)[C@H](c3ccccc3)N2[C@H](c2ccc(OCCOC(=O)[C@@H]3C[C@@H]4C(=O)N[C@@H](CC(C)C)C(=O)N4[C@@H]3c3ccc(O)cc3)cc2)[C@@]12C(=O)Nc1ccc(I)cc12 | -0.766 | 0.207 (inactive) | 1.3 | 0.443 | 0.536 | 1.37 | 0.166 | 1.28 | 1.1 | 1.17 |
| CO[C@H]1O[C@H](CO)[C@@H](OC(=O)Nc2cccc(F)c2)[C@H](OC(=O)Nc2ccc3c(c2)OCO3)[C@@H]1OC(=O)Nc1ccc2c(c1)OCO2 | 0.364 | 0.942 (inactive) | 0.15 | -0.0247 | 0.753 | 1.64 | 0.678 | 1.32 | 0.149 | 0.708 |
| CCOC(=O)C[C@H]1[C@H](OC(=O)Cc2ccc3c(c2)OCO3)[C@@H](NC(=O)CC(C)C)c2cc(OCCCO)ccc2N1C(=O)c1ccc2ccccc2n1 | 0.808 | 0.0066 (inactive) | 0.121 | -0.162 | -0.107 | 0.26 | -0.0904 | 0.797 | 0.386 | 0.369 |
| COC(=O)[C@@]1(Cc2ccc(F)cc2)[C@H]2c3cc(C(=O)N4CCCC4)n(CCc4c[nH]c5cc(F)ccc45)c3C[C@H]2CN1C(=O)c1ccccc1 | 0.978 | 0.905 (inactive) | 1.05 | 0.488 | 0.767 | 2.76 | 0.202 | 1.33 | 0.212 | 1.03 |
| C=C(/C=C\CNS(=O)(=O)c1ccc(C)cc1)[C@H](O)[C@H]1CCCN1S(=O)(=O)c1ccccc1[N+](=O)[O-] | 0.678 | -0.429 (inactive) | 0.0026 | -0.147 | 0.319 | 0.119 | -0.538 | 0.127 | 0.411 | 0.152 |
| Cc1ccc(S[C@]2(C(=O)NCC(C)C)CC(=O)N(C(C)C)[C@@H]2c2ccc(CO)cc2I)cc1 | -0.0268 | 0.849 (inactive) | -0.019 | -0.057 | 0.56 | 1.07 | 0.801 | -0.236 | -0.802 | -1.16 |
| COc1cc2c(cc1OC)CN(C(=O)[C@@H]1[C@H]3C(=O)O[C@H](c4ccccc4)[C@H](c4ccccc4)N3[C@H](c3ccc(O)cc3)[C@@]13C(=O)Nc1ccc(C#CC4=CCCCC4)cc13)CC2 | 0.833 | -0.0662 (inactive) | 0.0522 | -0.0142 | 0.5 | 1.49 | 0.453 | 1.3 | 0.153 | 1.1 |
| COc1cc(Cc2cc3c(c(CCc4ccccc4)n2)[Si](C(C)C)(C(C)C)O[C@H]3c2ccccc2)cc(OC)c1OC | -0.405 | -0.0849 (inactive) | -0.15 | -0.181 | -0.128 | -0.178 | -0.177 | -0.361 | 0.06 | 0.562 |
| O=C1C2C=CC(C(O)C(c3ccccc3)c3ccccc3)N(Nc3ccccc3F)C2C(=O)N1c1ccccc1 (stereo not given) | 1 | -0.173 (inactive) | 0.24 | -0.0386 | 0.612 | 2.99 | 1.02 | 1.31 | -0.0392 | 0.5 |
| C=C(CCCC)/C(=C/C[C@@H](OC(C)=O)c1cccc(OCCO)c1)c1cc(C(=O)OC)ccc1OC | 0.119 | 0.303 (inactive) | -0.0131 | -0.168 | 0.561 | -0.22 | -0.247 | 0.71 | -0.0137 | -0.656 |
| COc1ccc([Si](C)(C)[C@H]2[C@H](CC(=O)N(CCO)Cc3ccccc3)O[C@@]3(C(=O)N(Cc4cccc(N5CCCCC5=O)c4)c4ccccc43)[C@@H]2C)cc1 | 0.124 | 1.12 (inactive) | 0.401 | -0.131 | 0.235 | 0.681 | 0.825 | 0.732 | 0.877 | 0.72 |
| C=CCNC(=O)[C@@H]1[C@H]2C(=O)O[C@H](c3ccccc3)[C@H](c3ccccc3)N2[C@H](c2ccc(O)cc2)[C@@]12C(=O)Nc1ccc(C#CC3=CCCCC3)cc12 | 0.543 | 0.986 (inactive) | 1.22 | -0.0857 | 0.676 | 1.69 | 1.24 | 1.32 | 0.334 | 1.04 |
| N#Cc1ccc(NN2C(C(O)c3ccc(B(O)O)cc3)C=CC3CN(c4ccccc4)C(=O)C32)cc1 (stereo not given) | 0.813 | -0.254 (inactive) | -0.128 | -0.188 | 0.852 | 0.417 | -0.247 | 0.141 | -0.412 | 0.133 |
| Cc1ccc(S[C@]2(C(=O)NCc3ccccc3)CC(=O)N(Cc3ccccc3C(F)(F)F)[C@@H]2c2ccc(CO)cc2I)cc1 | 0.269 | -0.915 (inactive) | -0.242 | -0.0417 | 0.815 | 1.2 | 1.04 | -0.0245 | -0.175 | -0.546 |
| COCCCNC(=O)[C@@]1(Cc2ccccc2I)c2ccccc2C(=O)N(Cc2ccccc2OC)[C@H]1c1ccc(CO)cc1 | -0.685 | 0.0679 (inactive) | -0.134 | -0.14 | 0.542 | 2.31 | -0.143 | 0.614 | -1.82 | 0.911 |
| NCCCCCCNC(=O)[C@@H]1C[C@@H]2C(=O)NCC(=O)N2[C@@H]1c1cccc(OCCO)c1 | 0.432 | 0.671 (inactive) | 0.155 | 0.0001 | 0.695 | 1.47 | 0.758 | 1.2 | 1.18 | 0.828 |

Reference: PubChem BioAssay
